RecA splice inh: inhibitors of M. tuberculosis RecA intein splicing | inhibition, % (test concentration not listed) | P9WHJ3 | cell-free RecA intein splicing, fluorescence | hit rate 0.75% among 290,000; in the data active = inhibition above about 30%
GDH-TPI counter-1: GDH-TPI coupled enzyme inhibition counter-screen. hit rate 1.2% among 360,000. GDH-TPI coupled enzyme counterscreen, NADH absorbance. inhibition, % at 4.8 µM; in the data active = inhibition above about 30%
UGM FP inh: blocks M. tuberculosis UGM enzyme; P9WIQ1; purified UGM, fluorescence polarization probe displacement; inhibition, % at 10 µM; hit rate 0.06% among 320,000; AID 504406; in the data active = inhibition above about 10%, passing the limit was not always enough
Mtb bLac sens: beta-lactam sensitization of Mtb H37Rv | M. tuberculosis H37Rv growth with meropenem, percent inhibition | inhibition, % at 25 µM | hit rate 0.27% among 330,000 | AID 434955; call rule not given here;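 also: growth measured after seven days incubation then overnight dye step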
Rv3671c protease: inhibitors of M. tuberculosis serine protease Rv3671c; inhibition, % at 5.96 µM; hit rate 0.048% among 320,000; in the data active = inhibition above about 38%;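 also: extracellular domain of Rv3671c used as enzyme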
Target sequence (P9WHR9 whole entry, looked up, the tested form may be a part): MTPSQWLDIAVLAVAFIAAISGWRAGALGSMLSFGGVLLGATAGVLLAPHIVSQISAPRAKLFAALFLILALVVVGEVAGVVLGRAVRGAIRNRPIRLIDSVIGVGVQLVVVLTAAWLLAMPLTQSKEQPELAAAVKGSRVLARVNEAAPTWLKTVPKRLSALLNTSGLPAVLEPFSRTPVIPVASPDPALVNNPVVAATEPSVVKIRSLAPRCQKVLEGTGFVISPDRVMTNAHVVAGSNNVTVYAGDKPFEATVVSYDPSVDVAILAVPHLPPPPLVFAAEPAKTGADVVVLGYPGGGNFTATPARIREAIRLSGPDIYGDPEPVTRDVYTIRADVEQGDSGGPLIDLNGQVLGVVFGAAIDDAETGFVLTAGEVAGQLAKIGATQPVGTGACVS
FBA Mtb inh: inhibitors of M. tuberculosis fructose-bisphosphate aldolase; P9WQA3; purified M. tuberculosis FBA, fluorescence read-out; inhibition, % at 1 µM; hit rate 2.3% among 360,000; AID 588726
Mtb FBA confirm: Mtb FBA inhibition, confirmed | AID 651616 | hit rate 78% among 5,600 | inhibition, % at 1 µM | shares compounds with FBA Mtb inh | purified M. tuberculosis FBA, fluorescence read-out
GDH-TPI counter-2: inhibits GDH-TPI coupling enzymes, flagging Mtb FBA hits; GDH-TPI coupled enzyme counterscreen, fluorescence; shares compounds with FBA Mtb inh; hit rate 81% among 5,600; inhibition, % at 1 µM; in the data active = inhibition above about 10%
Hits are given with their value; 0 = inactive; ? = inconclusive; - = not tested or not shown; + = active, no number. Sampled rows, rich in hits. Any-hit rate of the full collection: about 4%. Rule as the data show it, unless noted: active = inhibition above about 27%; inactive = the rest.

SMILES | RecA splice inh | GDH-TPI counter-1 | UGM FP inh | Mtb bLac sens | Rv3671c protease | FBA Mtb inh | Mtb FBA confirm | GDH-TPI counter-2
CCOC(=O)c1[nH]c2cc3c(cc2c1NC(=O)CN1CCC2(CC1)OCCO2)OCO3 | 0 | 0 | 0 | 0 | 0 | 106 | 0 | 0
OCCNc1nc(-c2ccccc2)c2cc(Cl)ccc2n1 | 0 | 0 | 0 | 0 | 0 | 39.1 | 122.5 | 104.4
CCCNC(=O)NS(=O)(=O)c1cnccc1Sc1ccc(Cl)cc1 | - | 0 | 0 | 0 | 0 | 0 | - | -
Cc1cc(C)c2cc(C#N)c(NCCCNC(=O)CCC(=O)O)nc2c1 | 0 | 0 | 0 | 0 | 0 | 42.1 | 44.3 | 36.5
O=C(NCCC1=CCCCC1)C1CCN(S(=O)(=O)c2ccc(-n3cnnn3)cc2)CC1 | - | 0 | - | - | - | 0 | - | -
Cc1cccn2c(=O)c3cc(C(=O)NC4CCCCC4)c(=N)n(Cc4ccc(F)cc4)c3nc12 | 0 | 0 | 0 | 0 | 0 | 31 | + | +
CCOC(=O)c1cc(-c2cccs2)nc2onc(C)c12 | 0 | 0 | 0 | 0 | 0 | 42 | 82 | 74
N#CC1=C(O)C(c2ccccc2)n2c1nc(=O)c1ccccc12 (configuration not stated) | 0 | 0 | 0 | 0 | 0 | 85 | 137 | 129
COc1cccc(/C=C2/NC(=O)N(CC(=O)Nc3ccc(C)cc3)C2=O)c1OCc1cccc(C(=O)O)c1 | 0 | 0 | 0 | 0 | 0 | 0 | - | -
O=C(CC1Sc2ccccc2NC1=O)OCc1cc(=O)oc2cc(O)ccc12 (configuration not stated) | 0 | 0 | 0 | 0 | 0 | 34.7 | 91.5 | 80.2
CC1CCc2cc(F)cc3c(O)c(C(=O)NCCN(C)C)c(=O)n1c23 (configuration not stated) | 0 | 0 | 0 | 0 | 0 | 0 | - | -
CC[C@H](C)[C@H](NS(=O)(=O)c1ccc(C)cc1)C(=O)N1CCC(C(=O)N[C@@H](C)C(=O)O)CC1 | 0 | 0 | 0 | 0 | 0 | 0 | - | -
CS(=O)(=O)Nc1ccccc1C(=O)NCC1(N2CCCCC2)CCCCC1 | 0 | 0 | 0 | 0 | 0 | 45 | 0 | 0
CC1(C(=O)NCc2ccccc2)Cc2c(-c3ccc4c(c3)OCO4)ccnc2O1 (configuration not stated) | - | 0 | - | - | - | 68.6 | 109.1 | 104.7
CC1(C(=O)NCCc2ccccc2)Cc2c(-c3ccc4c(c3)OCO4)ccnc2O1 (configuration not stated) | - | 0 | - | - | - | 46.2 | 59.1 | 41.0
CC(O)c1cc2c(cc1NC(=O)c1cnn3c1NC(c1ccco1)CC3C(F)(F)F)OCO2 (configuration not stated) | 0 | 0 | 0 | 0 | 0 | 48.4 | 57.1 | 54.7
Cc1ccc(N2N=C(c3ccc(Br)cc3)CCC2=O)cc1 | 0 | 0 | 0 | 0 | 0 | 0 | - | -
Cc1nc2c(c(=O)c3ccccc3n2C)c(=O)n1C1CCCCCC1 | 0 | 0 | 0 | 0 | 0 | 37 | 45 | 46
COCCNC(=O)C1(C)Cc2c(-c3ccc4c(c3)OCO4)ccnc2O1 (configuration not stated) | - | 0 | - | - | - | 95.6 | 71.3 | 51.2
O=C(Nc1cccnc1)c1cc2c(s1)-c1ccccc1OC2 | 0 | 37 | 0 | 0 | 0 | 73 | 71 | 54
CCCCC(CC)Cn1c(N)c(C#N)c2nc3ccccc3nc21 (configuration not stated) | 0 | 0 | 0 | 0 | 0 | 50 | 0 | 0
CN(C)/C=C1\N=C(c2ccc(Cl)cc2Cl)OC1=O | 0 | 0 | 0 | - | 0 | 0 | - | -
COc1ccc(-c2cc(=O)oc3cc(OCC(=O)c4cccc([N+](=O)[O-])c4)ccc23)cc1 | 0 | - | - | - | - | - | - | -
COc1ccc(OC)c(C(c2c(O)nc(SC)[nH]c2=O)c2c(O)nc(SC)[nH]c2=O)c1 | - | 0 | 0 | 0 | 0 | 0 | - | -
Cc1ccc2[nH]c3c(c2c1)CCNC3=O | 0 | 0 | 0 | 0 | 0 | 75 | 113 | 93
SMILES | RecA splice inh | GDH-TPI counter-1 | UGM FP inh | Mtb bLac sens | Rv3671c protease | FBA Mtb inh | Mtb FBA confirm | GDH-TPI counter-2
Cc1c(C)c2c(OCC(=O)NCc3cccnc3)cc3c(c2oc1=O)CCC(C)(C)O3 | 0 | 0 | 0 | 0 | 0 | 56.6 | 69.0 | 52.3
CSc1ncccc1C(=O)Nc1ccc(OC(F)(F)F)cc1 | 0 | 0 | 0 | 0 | 0 | 44 | 33 | 34
O=C(NCCCc1ccccc1)C1CC(=O)N(c2ccc3c(c2)OCCO3)C1 (configuration not stated) | 0 | 0 | 0 | 0 | 0 | 0 | - | -
NC(=O)N/N=C/C=C/c1ccccc1 | 0 | 0 | 0 | 0 | 0 | 0 | - | -
COc1ccc(Cc2nnc(SCC(=O)Nc3ccc(N4CCOCC4)cc3)o2)cc1 | 0 | 0 | 0 | 0 | 0 | 0 | - | -
Cc1nn(C(=O)c2ccco2)c(C)c1Sc1ccc(Cl)cc1 | 0 | 0 | 0 | 0 | 0 | 0 | - | -
Cn1nc(-c2ccc(Cl)cc2)c2cc(C(=O)NCCCN3CCCC3)sc21 | - | 0 | 0 | 0 | 0 | 35 | 81 | 71
Cc1c(O)ccc2c(CN3CCN(CCO)CC3)cc(=O)oc12 | 0 | 0 | 0 | 0 | 0 | 74.5 | 69.0 | 62.7
COc1ccc(-c2cccc(C(=O)N3CCOCC3)c2)cc1 | 0 | 0 | 0 | 0 | 0 | 0 | - | -
Nc1cc(Cl)ccc1C(=O)OCC(=O)NCc1cccs1 | - | 0 | 0 | 0 | 0 | 56 | 31 | 21
N=c1c(C(=O)NCCc2ccccc2)cc2c(=O)n3ccccc3nc2n1Cc1ccco1 | 0 | 0 | 0 | 0 | 0 | 30 | + | 163
CC(C)NC(=O)Cn1c(=O)n(CC(=O)N2CCCCC2)c(=O)c2sccc21 | 0 | 0 | 0 | ? | 0 | 0 | - | -
COc1ccc2c(COC(=O)CNC(=O)C34CC5CC(CC(C5)C3)C4)cc(=O)oc2c1 | 0 | 0 | 0 | 0 | 0 | 84.9 | + | 166.5
c1ccc(Cn2ncc3ccccc32)cc1 | 0 | 0 | 0 | 0 | 0 | 0 | - | -
Nc1ccccc1N1C(=O)c2cccc3cccc(c23)C1=O | 0 | 0 | 0 | 0 | 0 | 0 | - | -
Cc1ccccc1SCc1noc(C(=O)NCC2CCCO2)c1C(=O)O (configuration not stated) | 0 | 0 | 0 | 0 | 0 | 0 | - | -
COc1cc(OC)c2c(-c3cccc(-c4sccc4C(C)=O)c3)cc(=O)oc2c1 | - | 0 | - | - | - | 0 | - | -
CC(OC(=O)c1cc(S(=O)(=O)N2CCOCC2)ccc1F)C(=O)NC1CCCCC1C (configuration not stated) | 0 | 0 | 0 | 0 | 0 | 30.1 | 35.1 | 26.8
Cc1nc(SCC(=O)NCc2ccc3c(c2)OCO3)nc(C)c1C | - | 0 | 0 | 0 | 0 | 0 | - | -
CCCn1c(SCC(=O)Nc2ccccc2CC)nnc1C(C)C | 0 | 0 | 0 | 0 | 0 | 0 | - | -
CS(=O)(=O)c1ccc2nc(NC(=O)c3cccc(NS(=O)(=O)c4ccc(F)c(F)c4)c3)sc2c1 | 0 | 0 | 0 | 0 | 0 | 29 | 151 | 139
CCc1nnc(NC(=O)CCC(=O)Nc2ccc(C)cc2)s1 | 0 | 0 | 0 | 0 | 0 | 0 | - | -
Brc1ccc(-c2cn3ccccc3n2)cc1 | 0 | 0 | 0 | 0 | 0 | 0 | - | -
COCCCNc1nc(SCc2ccccc2)nc2sc3c(c12)CCC3 | 0 | 0 | 0 | - | 0 | 34 | 97 | 78
Cc1ccc(S(=O)(=O)Oc2ccccc2)cc1 | - | 0 | - | - | - | 0 | - | -
CCOC(=O)c1[nH]c2ccc(OCC)cc2c1NC(=O)CN1CCC2(CC1)OCCO2 | 0 | 0 | 0 | 0 | 0 | 69 | + | +
COC(=O)c1ccc(NC(=O)C2CC3CCC2C3)cc1 (configuration not stated) | 0 | 0 | 0 | 0 | 0 | 0 | - | -
COc1ccc(CNC(=O)COc2cc3c(c4oc(=O)cc(C)c24)CCC(C)(C)O3)cc1OC | 0 | 0 | 0 | 0 | 0 | 39 | 54 | 38
